A short description of test [1]: Nuclear factor erythroid 2-related factor 2/antioxidant responsive element (Nrf2/ARE) small molecule agonists: qHTS cell viability counter screen in human keratinocytes (AID 1919968; active means well fitted curve in the direction sought with a large enough effect in the repeat runs; an effect the other way counts as inactive or inconclusive; further: nearly all actives have a fitted effect of over 55% in size; further: potency means the concentration at half of the fitted maximal effect). The method in brief:
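Stably transfected HaCaT (KeratinoSens), 1,500/well. Test agents in DMSO were applied for 23 h, 37 C/5% CO2. CellTiter-Fluor was incubated 1 h before the fluorescence read.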
On the technique in general: Quantitative high-throughput screening tests each substance at several concentrations.

Test [2] is described as follows: Nuclear factor erythroid 2-related factor 2/antioxidant responsive element (Nrf2/ARE) small molecule agonists: luciferase reporter gene qHTS assay in human keratinocytes (AID 1919969; further: nearly all actives have a fitted effect of over 35% in size; further: potency means the concentration at half of the fitted maximal effect). (Reporter assays use an easily measured gene product as a stand-in for the process of interest.)
Test [3] addresses Gonadotropin-releasing hormone receptor (Homo sapiens) (UniProt P30968). The experiment in a line: Human gonadotropin-releasing hormone receptor (GnRHR) small molecule agonists, calcium flux assay in GnRHR-HEK293 cells (AID 1920063). Further: nearly all actives have a fitted effect of over 35% in size. Further: potency means the concentration at half of the fitted maximal effect. The method in brief:
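Stable human GnRHR HEK293 line. 18 h plating, then calcium dye for 1 h at 37 C. Agonist-mode compound addition from DMSO stocks; fluorescence monitored 3 min.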
(In general: Calcium flux is commonly read through the fluorescence of an indicator in the cells.)

Test [4] has as its target KiSS-1 receptor (Homo sapiens) (UniProt Q969F8). The experiment in a line: Human kisspeptin (KISS1R) small molecule agonists, calcium flux assay in KISS1R-HEK293 cells (AID 1920064; active means well fitted curve in the direction sought with a large enough effect in the repeat runs; an effect the other way counts as inactive or inconclusive). The essentials: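 After overnight (18 h) culture at 37 C/5% CO2, human KISS1R-HEK293 cells received calcium dye for 1 h, then test compound; emission at 540 nm (excitation 480 nm) was tracked for 3 min.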

Test [5] can be described thus: G protein-coupled receptor (GPCR) small molecule agonists, calcium flux assay: HEK293 wild type cell line counter screen (AID 1920065). The method in brief: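 Following 18 h incubation at 37 C/5% CO2, plates got calcium dye for 1 h; compounds, ATP or DMSO were then pinned in and fluorescence followed kinetically (480/540 nm).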
The nature of test [6]: p53 small molecule agonists, cell-based qHTS assay with human liver microsomes (AID 1963577).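 Further: p53 response element beta-lactamase reporter cells with liver microsomes plus NADPH.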 The essentials: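 With metabolic activation: human liver microsomes (0.5 mg/mL final) plus NADPH (0.5 mg/mL final) added alongside compounds to p53RE-bla cells; 16 h 37 C exposure; beta-lactamase read by LiveBLAzer fluorescence.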
A short description of test [7]: p53 small molecule agonists, cell-based qHTS assay with rat liver microsomes (AID 1963578). The essentials: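 Metabolic activation by rat liver microsomes and NADPH, each 0.5 mg/mL final, added right after compounds to p53RE-bla reporter cells (4,000/well, plated 5 h earlier). 16 h at 37 C, then LiveBLAzer substrate for 2 h at room temperature in the dark; fluorescence read-out.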

Test [8] can be described thus: p53 small molecule agonists, cell-based qHTS assay with rat liver microsomes: qHTS cell viability counter screen (AID 1963580). Further: nearly all actives have a fitted effect of over 45% in size. The method in brief: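 Cytotoxicity counter screen: intracellular ATP read by CellTiter-Glo luminescence in the p53 reporter wells. HCT-116 p53RE-bla cells were treated for 16 h at 37 C alongside rat liver microsomes and NADPH, each 0.5 mg/mL final.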

Test [9] in a line: p53 small molecule agonists, cell-based qHTS assay: qHTS cell viability counter screen (AID 1963581). Further: nearly all actives have a fitted effect of over 45% in size. The method in brief:
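qHTS counter screen: 16 h compound exposure at 37 C of p53RE-bla HCT-116 cells (4,000 per well, seeded 5 h prior), cell viability by ATP luminescence.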

A short description of test [10]: p53 small molecule agonists, cell-based qHTS assay (AID 1963582; active means well fitted activation curve with a large enough effect in the signal ratio in the repeat runs, not every such curve was filed as active; the % refers to the signal ratio). The essentials: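 Measured: fluorescence from cleaved LiveBLAzer substrate. System: p53RE-bla cells, 16 h compound treatment at 37 C, 2 h substrate step at room temperature.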
The target of test [11] is 5-hydroxytryptamine receptor 2A (Homo sapiens) (UniProt P28223). Nature of the test: 5-hydroxytryptamine receptor 2A (HTR2A) small molecule antagonists, cell-based qHTS assay (AID 1963586). Further: nearly all actives have a fitted effect of over 45% in size. The method in brief:
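CHO cells stably expressing human HTR2A were plated for 18 h at 37 C, then loaded with calcium dye for 1 h. Compounds were preincubated 5 min at room temperature before DOI (4 nM solution) was added. Kinetic fluorescence was read for 3 min.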

Test [12] shares this target. The experiment in a line: 5-hydroxytryptamine receptor 2A (HTR2A) small molecule agonists, cell-based qHTS assay (AID 1963587). Further: nearly all actives have a fitted effect of over 30% in size. Further: potency means the concentration at half of the fitted maximal effect. The essentials:
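Kinetic calcium-flux fluorescence (2 min, 1 sec intervals) after compound addition in agonist mode. HTR2A-CHO cells were cultured 18 h, then dye-loaded 1 h at 37 C.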

Test [13] has as its target Muscarinic acetylcholine receptor M1 (Homo sapiens) (UniProt P11229). Nature of the test: Cholinergic receptor muscarinic 1 (CHRM1) small molecule antagonists, cell-based qHTS assay (AID 1963588). Further: nearly all actives have a fitted effect of over 40% in size. Further: potency means the concentration at half of the fitted maximal effect. The essentials: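 Compounds were tested at 15 concentrations in three independent runs. Dye-loaded CHRM1-CHO cells were exposed 5 min at room temperature before stimulation by acetylcholine added at 50nM. Intracellular calcium was read kinetically on FDSS for 3 min.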

For test [14] the target is unchanged. The experiment in a line: Cholinergic receptor muscarinic 1 (CHRM1) small molecule agonists, cell-based qHTS assay (AID 1963589). Further: nearly all actives have a fitted effect of over 35% in size. The essentials:
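Kinetic fluorescence (1 s intervals) of calcium-sensitive dye in human M1 CHO cells after compound addition; cells pre-incubated 18 h at 37 C/5% CO2 and dye-loaded 1 h.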

Test [15] can be described thus: cAMP Responsive Elements (CRE) small molecule agonists, cell-based qHTS assay (AID 1963590). The method in brief:
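Test agents in DMSO were incubated 3 h at 37 C/5% CO2 with CRE-bla HEK 293T cells seeded 18 h earlier; LiveBLAzer B/G FRET substrate was added and read after 2 h at room temperature.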

Test [16] is described as follows: cAMP Responsive Elements (CRE) small molecule antagonists, cell-based qHTS assay (AID 1963591; active means well fitted inhibition curve with a large enough effect in the signal ratio in the repeat runs, not every such curve was filed as active; the % refers to the signal ratio). The essentials:
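Reporter line CRE-bla HEK 293T in dialyzed-FBS DMEM; cells preincubated 18 h, treated 3 h with compound plus NKH477 (0.25 uM final); LiveBLAzer FRET, 2 h RT.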

Test [17] concerns the target Beta-2 adrenergic receptor (Homo sapiens) (UniProt P07550). Nature of the test: Adrenergic beta2 receptor (ADRB2) small molecule antagonists, cell-based qHTS assay (AID 1963592). Further: series mostly up to about 92 µM; nearly all actives have a fitted effect of over 50% in size. The essentials:
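Assay format: CHO-ADRB2 cells, 18-20hr seeding at 37C/5% CO2, then compound plus 1nM isoproterenol agonist mix for 0.5hr RT. Homogeneous time-resolved fluorescence cAMP detection after 1hr, expressed as 665/615 nm ratio.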

Test [18] addresses D(2) dopamine receptor (Homo sapiens) (UniProt P14416). The experiment in a line: Dopamine D2 receptor (DRD2) small molecule agonists, cell-based qHTS assay (AID 1963594). Further: nearly all actives have a fitted effect of over 35% in size. The essentials: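 cAMP accumulation in DRD2-HEK293 cells measured by HTRF after 1 h detection; compounds added 10 min before NKH477 (200nM […]) forskolin-analogue stimulation, 30 min at room temperature, with Ro20-1724 present at 0.1 mM final.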

Test [19] shares this target. Nature of the test: Dopamine D2 receptor (DRD2) small molecule antagonists, cell-based qHTS assay (AID 1963595; active means well fitted inhibition curve with a large enough effect in the signal ratio in the repeat runs, with a control signal flat; the % refers to the signal ratio). The essentials:
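Readout: HTRF cAMP, cAMP-d2 competing with cellular cAMP for anti-cAMP cryptate, read after 1 h. Cells: DRD2-HEK293. Conditions: 0.1 mM Ro20-1724, 12 nM quinpirole, 200 nM NKH477, 30 min RT.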

A short description of test [20]: p53 small molecule agonists, cell-based qHTS assay with human liver microsomes: qHTS cell viability counter screen (AID 1963579). Further: nearly all actives have a fitted effect of over 45% in size. Further: potency means the concentration at half of the fitted maximal effect. The essentials: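 Metabolic activation used human liver microsomes and NADPH, both 0.5 mg/mL final, over 16 hours at 37 C on p53RE-bla cells (4,000/well). Cytotoxicity measured by CellTiter-Glo luminescence, 30 min at room temperature.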

Values without a mark were called inactive. Results filed as inconclusive are left out. Active and inactive are the calls of the source. Unless noted, the call rests on the fitted dose curve.
On the % scale 0 is the no-effect control and ±100 the full control effect.

KiSS-1 receptor (Homo sapiens), sequence (Q969F8 whole entry, looked up): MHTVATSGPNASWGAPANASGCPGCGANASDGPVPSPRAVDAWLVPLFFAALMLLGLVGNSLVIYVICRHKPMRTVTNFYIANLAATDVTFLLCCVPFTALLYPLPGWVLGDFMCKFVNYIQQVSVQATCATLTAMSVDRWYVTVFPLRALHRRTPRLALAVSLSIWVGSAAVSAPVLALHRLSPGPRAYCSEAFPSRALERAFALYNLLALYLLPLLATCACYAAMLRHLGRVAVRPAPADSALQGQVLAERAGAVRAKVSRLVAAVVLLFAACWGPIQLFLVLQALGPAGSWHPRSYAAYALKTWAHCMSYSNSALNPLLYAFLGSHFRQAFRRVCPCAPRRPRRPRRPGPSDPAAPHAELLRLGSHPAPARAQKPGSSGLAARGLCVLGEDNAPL
Gonadotropin-releasing hormone receptor (Homo sapiens), sequence (P30968 whole entry, looked up): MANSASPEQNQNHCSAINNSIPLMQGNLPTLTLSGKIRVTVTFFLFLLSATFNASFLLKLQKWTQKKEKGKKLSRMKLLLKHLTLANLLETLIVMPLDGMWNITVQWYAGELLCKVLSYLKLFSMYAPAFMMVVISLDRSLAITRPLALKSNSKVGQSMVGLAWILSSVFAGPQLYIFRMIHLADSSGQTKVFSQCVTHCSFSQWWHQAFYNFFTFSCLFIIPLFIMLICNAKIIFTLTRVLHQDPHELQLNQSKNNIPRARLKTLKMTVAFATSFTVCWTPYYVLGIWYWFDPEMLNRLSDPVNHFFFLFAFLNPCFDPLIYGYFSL
5-hydroxytryptamine receptor 2A (Homo sapiens), sequence (P28223 whole entry, looked up): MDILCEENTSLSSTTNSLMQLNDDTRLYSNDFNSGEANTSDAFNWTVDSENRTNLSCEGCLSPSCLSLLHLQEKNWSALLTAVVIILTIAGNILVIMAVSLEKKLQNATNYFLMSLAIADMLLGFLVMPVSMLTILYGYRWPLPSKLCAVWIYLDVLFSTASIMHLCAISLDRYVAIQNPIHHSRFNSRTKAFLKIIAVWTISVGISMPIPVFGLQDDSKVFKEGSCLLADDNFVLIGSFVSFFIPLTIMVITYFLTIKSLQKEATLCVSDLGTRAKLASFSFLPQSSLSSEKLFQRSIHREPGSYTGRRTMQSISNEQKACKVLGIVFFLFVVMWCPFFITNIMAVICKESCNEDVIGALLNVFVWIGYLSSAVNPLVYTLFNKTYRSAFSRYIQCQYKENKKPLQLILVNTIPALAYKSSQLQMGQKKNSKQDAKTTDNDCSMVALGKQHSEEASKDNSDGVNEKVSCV
Beta-2 adrenergic receptor (Homo sapiens), sequence (P07550 whole entry, looked up): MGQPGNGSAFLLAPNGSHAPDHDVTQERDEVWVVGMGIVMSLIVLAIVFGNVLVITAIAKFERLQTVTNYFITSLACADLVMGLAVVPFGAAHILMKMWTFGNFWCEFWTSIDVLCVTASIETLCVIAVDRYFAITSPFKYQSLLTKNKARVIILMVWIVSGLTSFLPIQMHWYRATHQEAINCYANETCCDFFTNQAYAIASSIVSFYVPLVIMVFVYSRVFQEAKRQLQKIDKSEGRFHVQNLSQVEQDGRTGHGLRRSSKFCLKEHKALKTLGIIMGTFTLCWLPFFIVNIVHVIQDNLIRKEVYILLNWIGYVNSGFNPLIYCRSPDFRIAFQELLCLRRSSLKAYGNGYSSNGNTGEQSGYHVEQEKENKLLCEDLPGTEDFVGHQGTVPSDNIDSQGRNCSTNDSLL
D(2) dopamine receptor (Homo sapiens), sequence (P14416 whole entry, looked up): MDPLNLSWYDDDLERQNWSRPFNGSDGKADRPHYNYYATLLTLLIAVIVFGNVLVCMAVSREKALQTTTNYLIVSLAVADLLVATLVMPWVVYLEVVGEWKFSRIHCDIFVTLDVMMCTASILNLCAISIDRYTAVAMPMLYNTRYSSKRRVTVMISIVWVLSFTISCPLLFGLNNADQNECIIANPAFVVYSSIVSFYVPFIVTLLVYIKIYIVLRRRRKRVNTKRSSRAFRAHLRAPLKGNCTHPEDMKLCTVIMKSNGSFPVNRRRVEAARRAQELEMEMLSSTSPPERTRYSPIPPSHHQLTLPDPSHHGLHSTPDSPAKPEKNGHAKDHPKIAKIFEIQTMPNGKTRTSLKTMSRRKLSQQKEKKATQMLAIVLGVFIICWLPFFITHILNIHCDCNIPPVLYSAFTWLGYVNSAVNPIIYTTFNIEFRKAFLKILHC
Muscarinic acetylcholine receptor M1 (Homo sapiens), sequence (P11229 whole entry, looked up): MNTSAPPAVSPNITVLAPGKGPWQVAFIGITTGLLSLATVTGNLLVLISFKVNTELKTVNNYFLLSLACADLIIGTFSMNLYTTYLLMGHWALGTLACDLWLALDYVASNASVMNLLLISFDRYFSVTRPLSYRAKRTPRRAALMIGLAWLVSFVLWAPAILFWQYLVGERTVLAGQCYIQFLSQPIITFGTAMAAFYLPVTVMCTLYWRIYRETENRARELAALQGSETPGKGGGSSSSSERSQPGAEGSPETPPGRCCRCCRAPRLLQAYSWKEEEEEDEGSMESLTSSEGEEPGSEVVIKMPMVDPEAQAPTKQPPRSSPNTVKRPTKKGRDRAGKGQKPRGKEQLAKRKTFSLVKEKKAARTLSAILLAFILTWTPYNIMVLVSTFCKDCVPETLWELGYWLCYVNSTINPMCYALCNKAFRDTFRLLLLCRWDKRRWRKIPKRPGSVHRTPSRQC

As to `CC(=O)NO`, the Potency result in [1], in test [2], in test [3], in test [6], in [7] and in test [8] was “inactive” each time. Moreover, the Potency entry in [9], in test [10], in test [11], in [12], in test [13] and in [14] was “inactive” throughout. Also, the Potency entry in test [15], in [16], in [17], in test [18] and in test [19] was “inactive” in each case. Besides, the outcome in test [4] and in [5] was inactive.

Consider `COc1ccc([C@@H]2Sc3ccccc3NC(=O)[C@@H]2O)cc1`, for which the Potency entry in test [1], in [2], in [3], in [6], in [7] and in [20] was “inactive” throughout. Also, the Potency result in test [10], in test [11], in [12], in test [13], in [14] and in test [15] was “inactive” throughout. Moreover, the Potency result in test [17] and in test [19] was “inactive” each time. Besides, the result in test [4] and in test [5] was inactive.

In the case of `CC(C)CCCCCCc1ccc(OCCOCCO)cc1`, the Potency entry in test [1], in test [2], in [3], in test [6], in test [7] and in test [8] was “inactive” throughout. Also, the Potency result in [9], in test [10], in test [11], in test [12], in test [13] and in [14] was “inactive” each time. The Potency entry in [15], in test [16], in test [17], in test [18] and in test [19] was “inactive” each time. The outcome in [4] and in [5] was inactive.

Regarding `CCCCCCCCCCCCN(CCO)CCO`, the Potency in test [1] was 30.5 µM (active); in [3], 30.8 µM (active); in test [20], 45.6 µM (active); in test [12], 48.8 µM (active); in test [13] it was 11.8 µM (active). Also, the Potency result in [2], in test [6], in [7], in test [17], in [18] and in test [19] was “inactive” in each case. Further, the outcome in [4] and in test [5] was inactive.

For the compound `O=C(c1ccccc1)c1ccc(Cl)cc1`, the Potency result in test [1], in [3], in test [6], in test [7], in test [20] and in test [9] was “inactive” in each case. Moreover, the Potency result in [12], in [13], in test [14], in [16], in [17] and in test [18] was “inactive” each time. The Potency in test [2] is 61.1 µM (active). The result in [4] and in test [5] was inactive.

As to `CC(C)c1ccc(C#N)cc1`, the Potency entry in test [1], in test [2], in [3], in test [6], in [7] and in [20] was “inactive” each time. In addition, the Potency result in test [10], in [11], in [12], in test [14], in test [15] and in test [16] was “inactive” in each case. Further, the Potency entry in test [17], in [18] and in test [19] was “inactive” in each case. The result in test [4] and in test [5] was inactive.

Turning to `CCCCN1C=CN(C)C1`, the activity change, negative = cytotoxicity is 3.2% [at 19 µM] in test [1], 1.05% [at 13.5 µM] in test [8] and -5.52% [at 13.5 µM] in test [9]. Moreover, in test [2], the activity, positive = activation was 5.6% [at 19 µM]. In addition, the activity change in [3] was 1.08% [at 11.8 µM, active compounds read high]. Moreover, the activation was 2.8% [at 15.8 µM] in test [4]; 0.0752% [at 11.8 µM] in test [5]; -0.103% [at 13.5 µM] in test [6]; 0.456% [at 13.6 µM] in test [7]; -0.772% [at 13.5 µM] in [10]; 7.66% [at 15.9 µM] in test [12]. Moreover, the activation in test [14] was 4.26% [at 15.8 µM]; in test [15], -0.578% [at 19 µM]; in test [18] it was 0.42% [at 19 µM]. The activity, negative = inhibition in test [11] was -10.9% [at 12.7 µM]; in test [13] it was 0.644% [at 12.6 µM]. For the same compound, the activity change, negative = inhibition in test [16] was -0.722% [at 18.9 µM]; in test [17], 3.2% [at 19 µM]; in test [19], 2.35% [at 18.9 µM].

(Values after PubChem BioAssay (Tox21).)
